Reference: PubChem BioAssay AID504421 (National Center for Advancing Translational Sciences (NCATS), 2011)
This is one part of the list. The source made the active and inactive calls. Calls come from the whole dose curve.

The compounds below were run against Dual specificity protein kinase CLK4 (Homo sapiens) (UniProt Q9HAZ1) (assay: Kinase Inhibition Study on Inhibitors of CDC-like Kinase 4 (Reaction Biology data): SAR round 2). Conditions: Reaction Biology kinase assay, 10 uM ATP.
Source text: NIH Molecular Libraries Probe Production Centers Network [MLPCN] NIH Chemical Genomics Center [NCGC] MLPCN Grant: 1R03MH084827-01 Assay Submitter (PI): Tom Misteli NCGC Assay Overview: Alternative splicing of pre-mRNAs plays a major role in the regulation of eukaryotic gene expression. Alternative splicing is now thought to be one of the primary reasons for the complexity of higher organisms leading to an average of three protein isoforms per gene. Aberrant splicing can lead to a number of diseases and is known to play a role in rare genetic diseases such as progeria syndrome. Hutchinson-Gilford Progeria Syndrome (HGPS) is a pediatric premature aging disease caused by a spontaneous mutation in the lamin A/C (LMNA) gene due to a single point mutation in the lamin A gene effecting 1 in 4 million people. To identify both specific splicing modulators of the lamin A gene as well as general splicing modulators, a cell-based HTS assay was developed using a minigene reporter system (AIDs, 1459 & 1487). […] This AID summarizes the characterization of lead compounds in Clk4.
All kinase reactions were performed using 10 uM ATP in the assay. 100% activity was taken from kinase reactions with DMSO alone (the vehicle used for compound stock solutions).

Chain of Dual specificity protein kinase CLK4 (Homo sapiens) (Q9HAZ1 whole entry, looked up, canonical isoform): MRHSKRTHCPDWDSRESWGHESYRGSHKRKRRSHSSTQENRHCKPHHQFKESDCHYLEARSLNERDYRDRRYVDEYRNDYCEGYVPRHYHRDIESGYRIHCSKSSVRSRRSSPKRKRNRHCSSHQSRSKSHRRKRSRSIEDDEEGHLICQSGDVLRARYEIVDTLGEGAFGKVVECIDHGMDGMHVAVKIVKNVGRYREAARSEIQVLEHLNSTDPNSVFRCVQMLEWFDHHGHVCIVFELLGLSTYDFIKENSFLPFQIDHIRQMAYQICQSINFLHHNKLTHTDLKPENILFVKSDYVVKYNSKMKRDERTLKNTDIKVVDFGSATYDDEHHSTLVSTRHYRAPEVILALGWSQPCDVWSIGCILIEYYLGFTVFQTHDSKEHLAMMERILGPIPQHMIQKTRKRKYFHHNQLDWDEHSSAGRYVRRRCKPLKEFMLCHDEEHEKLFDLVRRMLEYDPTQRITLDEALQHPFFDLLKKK

Potency, active:
c1coc(CCNc2ncnc3ccc(-c4ccc5c(c4)OCO5)cc23)c1 42 nM
CC(Nc1ncnc2ccc(-c3ccc4c(c3)OCO4)cc12)c1ccco1 (centres undefined) 7600 nM
c1nc(N2CCOCC2)c2cc(-c3ccc4c(c3)OCO4)ccc2n1 135 nM
CN(Cc1cncn1C)c1ncnc2ccc(-c3ccc4c(c3)OCO4)cc12 507 nM
